# Screening results deposited in PubChem by Broad Institute.
# The full list was thinned out, with hits kept by preference.
# Tgondii IFNg: T. gondii growth inhibition with IFN-gamma, primary screen, cell-based | Toxoplasma gondii growth in IFN-gamma-treated host cells; active compounds read low | activity change, negative = inhibition, % (test concentration not listed) | actives 3.8% (n = 69,000); in the data active = activity change below about -70%, passing the limit was not always enough;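 note: host cells are HeLa cells infected with Toxoplasma gondii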
# Numbers without * were called inactive.
SMILES,Tgondii IFNg
Cc1ccnn1CCNC(=O)C1(Cc2cccc(C3CCCN(C)C3)c2)CCOCC1 (stereo unspecified),-1
CCO[C@H]1COC[C@@H]1NC(=O)c1cnn2ccn(C)c12,-2
Cc1cc(C)cc(N2CCN(Cc3ccc(-c4ccn[nH]4)o3)CC2=O)c1,4
CCCCOc1ccc(C(=O)CCN(CC)CC)cc1,69
OC1CCC(Nc2ncc3nc(Nc4c(F)cc(F)cc4F)n([C@H]4CCOC4)c3n2)CC1 (stereo partly specified),-73*
CO[C@@H]1CCN(c2ncc(F)cn2)[C@H]1Cc1ccccc1,-18
COc1ccc(C(=O)Nc2cccc(-c3nc4ccccc4[nH]3)c2)cc1,-53
c1cc(N2CCCC2)nnc1CC1CCCNC1 (stereo unspecified),3
O=C(Nc1cc(Cl)c(-n2cccc2)cc1Cl)c1ccc(Cl)cc1,45
C[N+](C)(CCOc1ccccc1)Cc1ccccc1,85
O=C(O)Cn1c2c(c3ccccc31)CCC2,-92*
CCC1(CC)CN(C(=O)CC2C(=O)NCCN2Cc2cccnc2)CCO1 (stereo unspecified),2
CC(C)CN1C(=O)CCc2cc(NS(=O)(=O)c3cccc(F)c3)ccc21,-56
Cc1ccccc1-c1ccc2c(c1)O[C@H](CN(C)C(=O)Nc1ccc(C(F)(F)F)cc1)[C@@H](C)CN([C@H](C)CO)S2(=O)=O,-97*
Cc1ccc(CN2CCC3(CCC3NC(=O)c3cnccn3)CC2)o1 (stereo unspecified),1
Cc1cc(C)n(-c2nc(-c3ccccc3)cc(-c3ccccc3)n2)n1,-23
CCN1c2cc(C)ccc2-n2cccc2C12CCN(C(=O)c1ccccc1Br)CC2,-1
NC(=O)Cc1cccc(C(=O)c2ccccc2)c1N,19
Cc1nccn1-c1ccc(-c2cccc3cccnc23)nn1,-3
Cc1ccc(NC(=O)Nc2ccc(-c3nc(-c4ccccc4)co3)cc2)cc1,24
CN(Cc1cccc2ncccc12)S(=O)(=O)c1ccc2c(c1)sc(=O)n2C,-22
Cc1cccc(C(=O)Nc2c(C(=O)NCc3cccnc3)[nH]c3ccc(C)cc23)c1,-20
CCCCCCCCCCCCCCCCCCc1ccc(C(=O)/C=C/C(=O)O)cc1,7
Cc1ccc(C2c3[nH]c4ccccc4c3CCN2C(=O)c2ccccc2Cl)cc1 (stereo unspecified),-118*
CCOCC1CN(Cc2c(C)noc2C)Cc2cncn2C1 (stereo unspecified),-1
SMILES,Tgondii IFNg
O=C(COCC1COc2ccccc2O1)N1CCCN(c2ccccn2)CC1 (stereo unspecified),1
Cc1ccccc1-c1ccc2c(-c3ncc(C(=O)NCCN(C)C)s3)noc2c1,-54
CN(C)C(=O)n1c(C(=O)NCCc2ccccc2)cc2c1c1ccccc1n2C,10
Cc1nc(OCC(=O)Nc2ccc(Cl)c(C(F)(F)F)c2)c2ccccc2n1,-69
CC(=O)N1CC(=O)N(c2ccccc2)CC12CCN(CC1CCOCC1)C2 (stereo unspecified),-86*
COc1ccc(-c2nc3c(s2)CN(S(=O)(=O)c2cccs2)CC3)cc1,-94*
O=C1CCc2cc(S(=O)(=O)N3CCN(C(=O)C45CC6CC(CC(C6)C4)C5)CC3)cc3c2N1CC3,-28
CN1CC2(CCN(C(=O)c3cnc4cccnn34)C2)OC1=O (stereo unspecified),147
CC(CNc1ccnc(C(=O)NCc2cccnc2)c1)c1ccccc1 (stereo unspecified),-5
Cc1ccc(C)c(CNC(=O)c2ccc(-c3nc(CN4CCN(c5ccccc5)CC4)c(C)o3)cc2)c1,-79*
COc1ccc(C(=O)N(Cc2ccc(C)cc2)C2(C(=O)NCc3ccccc3)CCN(C(C)=O)CC2)cc1,7
Cc1nc(NCCCc2c(C)n[nH]c2C)c2cnn(C)c2n1,17
c1nc(NCC2CCCO2)ncc1CN1CCCn2cncc2C1 (stereo unspecified),-29
COc1ccc(C2(CNS(=O)(=O)c3ccccc3)CCCC2)cc1OC,-12
O=C(O)C1(Oc2cccc(N3CCOCC3)c2)CCOCC1,7
O=C(c1cn(C2CCCCC2)nn1)N1CCS(=O)(=O)CC1,-5
COc1cc(C)c2c(c1)C=CC1C2CCC2(C)C(O)CCC12 (stereo unspecified),25
Cc1cccc(OCCCN(C)C(=O)CN)c1C,13
O=C(Nc1ccccc1)c1cc([N+](=O)[O-])ccc1Cl,14
C[C@]12CCC3c4ccc(OS(=O)(=O)O)cc4CCC3C1CC[C@H]2O (stereo partly specified),9
CC[C@@H](Cn1nc(-c2cccs2)oc1=O)NC(=O)C(C)C,-2
Cc1ccc(-c2nnc(-c3nc(NCc4cccc(F)c4)c4ccccc4n3)o2)cc1,-30
Cc1ccc(-c2ccc(-c3nnco3)cc2)c(-n2cccn2)c1,-3
Clc1ccc(-c2nc(NC3CCCCCC3)c3ccccc3n2)cc1,-63
CCOC(=O)c1cnc2ccc(C(=O)OC)cc2c1Nc1ccc(C(=O)O)cc1,-47
SMILES,Tgondii IFNg
CCc1nc(CNC(=O)c2cc(-c3cnn(CC)c3C)on2)no1,-22
Cc1ccc(S(=O)(=O)NCCc2csc(-c3ccc(Cl)cc3)n2)cc1C,-83*
Oc1ccc(COCc2ccccc2)c2cccnc12,-96*
CCCN1CCN(c2ncnc3sc(C(=O)NCCc4c[nH]c5ccc(Cl)cc45)c(C)c23)CC1,-85*
CN1CC(=O)N(c2ccsc2)CC12CCN(CC(=O)O)C2 (stereo unspecified),3
C[C@H]1[C@H](C)CC[C@]2(C(=O)O)CC[C@]3(C)C(=CCC4[C@@]5(C)C[C@@H](O)[C@H](O)[C@@](C)(CO)C5CC[C@]43C)[C@H]12 (stereo partly specified),23
Cn1cc(CN2CCCC2c2cncc(Nc3ccccn3)n2)c2cc(F)ccc21 (stereo unspecified),-100*
Cc1ccc(C(=O)Nc2ccc(-c3nc(Cn4cccn4)c(C)o3)cc2)cc1F,23
CN(C)CCNC(=O)C1CN(Cc2cnn(C)c2)Cc2ccnn2C1 (stereo unspecified),-46
Cc1cc2cc(CN(C)c3ccc4c(c3)OCO4)c(=O)n(C)c2cc1C,-1
CC(=O)N1CCOCC2(C1)CN(S(=O)(=O)C1CC1)CCO2 (stereo unspecified),-12
COc1ccc(C2(NC(=O)c3cnc(N4CCOCC4)nc3)CCCC2)cc1,-80*
Cc1nc(C2CCCN(CC(=O)Nc3nccs3)C2)ncc1C(=O)N(C)C (stereo unspecified),10
CSc1nc(-c2ccc(Cl)cc2)nc(N)c1-c1ccccc1,207
CCOc1cc(C(=O)Nc2ccc(Cl)c(-c3nc4ccccc4[nH]3)c2)cc(OCC)c1OCC,-76*
COCc1nn(CC2CC2)c2c1CN(Cc1cccs1)CC2,-4
O=C(N/C=C/c1ccsc1)Sc1cc(C(F)(F)F)cc(C(F)(F)F)c1,48
C=CCn1c(=O)c(C(=O)Nc2cc(Cl)ccc2C)c(O)c2ccccc21,72
CCc1ccc(NC2=NCC(=O)N2Cc2ccccc2)cc1,9
COc1ccc(NC(=O)c2nnn(Cc3nc(-c4cccc(Cl)c4)oc3C)c2C)cc1OC,33
CCCN(CCC)S(=O)(=O)c1ccc(NC(=O)c2ccc3c(c2)OCO3)cc1,-65
COc1ccc(S(=O)(=O)Nc2ccc3c(c2)C(=O)N([C@@H](C)CO)C[C@@H](C)[C@@H](CN(C)C(=O)Nc2c(C)noc2C)OCCCC[C@H](C)O3)cc1,-78*
CN(Cc1nc2ccccc2[nH]1)C(=O)CCNC(=O)c1ccc(F)cc1,-49
